This note sets out measurements from PubChem BioAssay AID720519 (National Center for Advancing Translational Sciences (NCATS), 2013).

Records with an inconclusive call do not appear. Where a call stands in place of a potency, no number is given. Active and inactive are the calls of the source. Calls come from the whole dose curve; as a rule, active = well fitted activation curve with a large enough effect; inconclusive = small, poorly fitted or top-dose-only effect; inactive = flat fitted curve, though single readings scatter.

A short description of this test: qHTS for Inhibitors of Cell Surface uPA Generation: Confirmatory Assay for Cherry-picked Compounds. Conditions: cell surface uPA activity generation, qHTS confirmation; series mostly up to 115 µM. The method in brief: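 RAW 264.7 cells at 4000/well, incubated overnight, then treated with compounds. After 24 h at 37 C, viability was read by ATPlite luminescence. An increase in signal indicates blocked uPA-dependent LF entry.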
(In general: Quantitative high-throughput screening tests each substance at several concentrations.)
Regarding `CC[C@]1(C(=O)OC)[C@H]2C(=O)N(C)C(=O)[C@H]2[C@H]2CN(C)C(=NC3CCCCC3)N21`, the Potency entry was “inactive”.

Consider `Cc1[nH]c2ccc(C(=O)OC(C)C(=O)NC3CCCCC3C)cc2c1C` (stereo not given), for which the Potency entry is “inactive”. For `Cc1ccc(S(=O)(=O)N2CCOCC2)cc1C(=O)OC1CCOC1=O` (stereo not given) the value was “inactive”. With `Cc1cc(/C=N/NC(=O)c2ccccc2F)c(C)n1-c1ccccc1` the entry was “inactive”. Take `c1csc(CN2CCOCC2)c1`: the Potency entry is “inactive”. With `C[C@@H](CSc1ccccc1)CN1CC[C@H](O)CCC1=O` the entry was “inactive”; with `CCOc1ccc(C(=O)NCCO)cc1`, “inactive”; with `O=C(NCCc1ccccc1)C1CCC(=O)N(Cc2cccc(C(F)(F)F)c2)C1` (stereo not given), “inactive”. With `COc1cc(C2/C(=C(\O)c3ccc4c(c3)CC(C)O4)C(=O)C(=O)N2CC2CCCO2)cc(OC)c1OC` (stereo not given) the entry was “inactive”; with `Cc1ccc(-c2nc(CS(=O)(=O)CC(=O)NCc3cccc(F)c3)c(C)o2)cc1`, “inactive”; with `CCO[C@H]1OC(C(=O)N2CCCCCCC2)=C[C@@H](c2ccc(C(F)(F)F)cc2)[C@@H]1CCCO`, “inactive”. As for `CC1CCCN(C(=O)c2ccc(-c3ccccc3Cl)o2)C1` (stereo not given), the Potency entry is “inactive”.

Turning to `COc1ccc(-c2cc3nc(-c4ccccc4)cc(N4CCCC(O)C4)n3n2)cc1` (stereo not given), the Potency entry was “inactive”. For `Cc1nn2c(=O)cc(CSc3nc4ccccc4[nH]3)nc2s1`, the Potency result was “inactive”. For `O=C(O)COc1ccccc1/C=N/NC(=O)CNC(=O)c1ccco1` the value was “inactive”; for `CC(C)(C)OC(=O)NCCCCCNC(=O)c1[nH]cnc1C(=O)Nc1ccc(Cl)cc1`, “inactive”; for `CC(C)Cn1cnc2c1c(=O)[nH]c(=O)n2Cc1ccccc1`, “inactive”. With `C[C@@]12C(=O)N(CC3CCCO3)CC(=O)N1[C@H]1c3cc(Cl)ccc3OC[C@@H]1[C@@H]2c1ccccc1` (stereo not given in full) the entry was “inactive”; with `CCc1ccc(OCC(=O)N(Cc2cccs2)C2CCS(=O)(=O)C2)cc1` (stereo not given), “inactive”. With `O=C(Nc1cccc(NC(=O)c2ccc(F)cc2)c1)c1ccc(F)cc1`, the Potency entry was “inactive”.
